# The emibetuzumab library of Makowski et al. (2022)
# The other results are listed elsewhere or left out. No count for the full screen is at hand.
# B1: VH:VL chains; a variant is named by its letters at X, in order (parent)
# chain 1: QVQLVQSGAEVKKPGASVKVSCKASGYTFTDYXMHWVRQAPGQGLEWMGXVNPNXXXTTYNQKFEGRVTMTTDTSTSTAYMELRSLRSDDTAVYYCARXNXLDXWGQGTTVTVSS
# chain 2: DIQMTQSPSSLSASVGDRVTITCSVSSSVSSIYLHWYQQKPGKAPKLLIYSTSNLASGVPSRFSGSGSGTDFTLTISSLQPEDFATYYCQVYSGYPLTFGGGTKVEIK
# Variants of: B1
# Assay: yeast display scFab, FACS + sequencing
# Conditions: with MET
# Outline: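 For FACS, yeast displaying a heavy-chain CDR mutant scFab library were labelled with 1 nM HGFR-Fc and anti-Myc (PBSB, 1% milk, 3 h, room temperature), and the top 50% antigen-positive cells were gated. Input and round-3 sorted populations were deep sequenced in two replicates. The binding call was positive for sequences occurring in both antigen-positive samples and negative for sequences occurring only in input.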
row,Variant,antigen binding call
1,SAARDFWV,no binding
2,DKEGGDLA,no binding
3,YRKGSSVD,binds
4,YRKGASVD,binds
5,ATGGDDGF,no binding
6,DTTGSDWA,no binding
7,DERRSSAF,no binding
8,YRRGGAAF,binds
9,SERRSSAF,no binding
10,YRKGASAF,binds
11,VRRRGSAF,binds
12,YERRSSAF,binds
13,DGGRGDAF,no binding
14,DGTGGSGA chain 1 R67H,no binding
15,VRRRGSLF,binds
16,YRRRGSAF,binds
17,FRRRDAAF,no binding
18,YRRRGAAF,binds
19,DKGEGDGA,no binding
20,SKAGSDVA,no binding
21,YRGRGFWF,binds
22,YRTRGAWF,binds
23,YKGRGFWA,no binding
24,YRGRSAWF,binds

row,Variant,antigen binding call
1,FRGRGAWF,binds
2,DRGRDAWF,no binding
3,FRTGSAWF,no binding
4,YAGGDDAA,no binding
5,VEAGTAVA,no binding
6,YRGRGAWF,binds
7,YRGRGAVF,binds
8,YEGTGAVF,no binding
9,YAGRGDVF,no binding
10,VAREDDWA,no binding
11,VARGGSVD,no binding
12,AATTDSVD,binds
13,YTEEAAVD,binds
14,YTRGASLD,no binding
15,VKRGSFVD,no binding
16,DATTDSVD,no binding
17,YTKTSSVD,no binding
18,YKRGSSVD,binds
19,YTRKSSVD,no binding
20,VATTDSVD,no binding
21,VKRGSSVD,binds
22,DAGGGDWD,no binding
23,DAGGADVY,no binding
24,YATAADWD,no binding

row,Variant,antigen binding call
1,ATRTDDVF,no binding
2,DEGEDAGA,no binding
3,SEEGSDAS,no binding
4,YKRGSFVD,no binding
5,YARGTAVD,no binding
6,YKTGDSVD,binds
7,YKRGSAVD,binds
8,YKRRDSVD,binds
9,DGGTNSSA,no binding
10,DEGGTALA,no binding
11,SEGTGSGD,no binding
12,FGGEGDGA,no binding
13,VKRATSWD,no binding
14,YKRGGSWD,binds
15,YKTGDSWV,no binding
16,YKRGSSWD,binds
17,YKTGSSWD,binds
18,DGARNFGV,no binding
19,DTGANDWV,no binding
20,DATGGAAA,no binding
21,SKAENAWV,no binding
22,SKGRGAWV,binds
23,SRGANAWD,no binding
24,SKGGSAWD,no binding

row,Variant,antigen binding call
1,SRGRGAWD,binds
2,SAGGGAWV,no binding
3,SAGRGDWD,no binding
4,SKGRGAWD,binds
5,SRGRGSWD,binds
6,DRGRDDLV,no binding
7,AATTDDAV,no binding
8,SGRGNAAD,no binding
9,ATTKSDGV,no binding
10,VEGGTDVA,no binding
11,DAGTGSGA,no binding
12,SREGGVVV,no binding
13,YTRGADVV,no binding
14,YERRNDVV,binds
15,YRRRGDVV,binds
16,YEGGTDVV,no binding
17,YRRRGVVV,binds
18,YRRRGYVV,binds
19,YEGTGDVV,no binding
20,YRARGVVV,no binding
21,SGGRDSGV,no binding
22,AARADDSA,no binding
23,YRAEGYVV,binds
24,VGGGAAGV,no binding

row,Variant,antigen binding call
1,FRGRGFSA,no binding
2,YRGRGFSD,binds
3,YRGRGVSD,binds
4,YRGRGFSA,binds
5,YTEKTFSD,no binding
6,YKGRGFSD,no binding
7,DTTGSDVY,no binding
8,ATGRAAGD,no binding
9,FRTGGSAD,binds
10,FRTEGSAD,binds
11,FETGGYVY,no binding
12,SEARSSSV,no binding
13,YATEGVWV,no binding
14,DARGGSSV,no binding
15,AEREADWV,no binding
16,VETGNDVA,no binding
17,YRGGDYGA,no binding
18,YRGKDSGS,binds
19,YRGKDSGA,binds
20,YRGKDAGA,binds
21,VRAGDDSD,no binding
22,VRRGDSSD,binds
23,VEGGGSSS,no binding
24,VRGKGSSD,binds

row,Variant,antigen binding call
1,VTGTGSSD,no binding
2,VRKKGVSS,no binding
3,VTGGDSSD,no binding
4,VAGTGSSD,no binding
5,VRGKGSSS,binds
6,VRTADDGA,no binding
7,VAATADVA,no binding
8,YKEGAYAD,no binding
9,YKGRGYAV,binds
10,YKGRGYLV,binds
11,YKKTGYWV,no binding
12,YKETGYAV,binds
13,YKGEGYGV,no binding
14,YGGRGYAV,no binding
15,YKGEGDLV,no binding
16,YKGRGSLV,binds
17,DAARGDSA,no binding
18,AKGGGDVV,no binding
19,YAEEGVGY,no binding
20,YRARGAVA,binds
21,YRARGVGA,binds
22,YRARGAGA,binds
23,YRARGFGA,no binding
24,SEARSSSY,no binding

row,Variant,antigen binding call
1,VEEEGAGV,no binding
2,DTTKSDGV,no binding
3,YRARSAVA,binds
4,SEARSAVA,no binding
5,YRARSAWA,binds
6,YRERSSVA,binds
7,DRARTFVA,no binding
8,YRARSSVA,binds
9,SEARSAWA,no binding
10,AEERASAF,no binding
11,VAGTGAVV,no binding
12,VAEKGDLS,no binding
13,VTTKSDLA,no binding
14,SAGKDDLA,no binding
15,DEGGTDVY,no binding
16,YRARGSVF,binds
17,YTARGVSF,no binding
18,YRARGSLF,binds
19,FGAATDGV,no binding
20,DTREGDGA,no binding
21,FAGRDAVV,no binding
22,DGGKNAGD,no binding
23,YKRGSSSY,binds
24,VERGGDSY,no binding

row,Variant,antigen binding call
1,DARGGSSY,no binding
2,FKRGSSSY,binds
3,FKARDSSA,no binding
4,YKRGGSSY,binds
5,FKRRDSVY,no binding
6,YKKESDSY,no binding
7,YERRDVLY,no binding
8,YRTEDVGA,no binding
9,YREGGDGA,no binding
10,YRRGGDGA,binds
11,YEKGGDGA,no binding
12,YRKKSVGA,no binding
13,YARRDVGA,no binding
14,YRRGGVGA,binds
15,YRRGSVGA,binds
16,AGGENDGD,no binding
17,SGTKGYWD,no binding
18,DTKAAAGD,no binding
19,VEGGGDGV,no binding
20,DAGGASSV,no binding
21,YRGRSSSV,binds
22,ARGRSDAV,no binding
23,YRGRSASV,binds
24,YTGTSSSV,no binding

row,Variant,antigen binding call
1,FARETFGV,no binding
2,VETEGDWY,no binding
3,YRRRGASV,binds
4,YRRRGVGV,binds
5,YRRRGSGV,binds
6,YGRRGFSV,no binding
7,YRRRGDGV,binds
8,YREEGDGV,no binding
9,YARRGSGV,no binding
10,VETRSDVA,no binding
11,VTGTSDLY,no binding
12,VTAGDDVY,no binding
13,DAGRGDGF,no binding
14,DAGGAAGV,no binding
15,YATGGYAV,no binding
16,VATGGYAV,no binding
17,YRRRGAGV,binds
18,DAAGAAGV,no binding
19,YRRRGFGV,binds
20,DARRGAGV,binds
21,YKRRDFGV,no binding
22,DATGGYAV,binds
